The text below walks through data of the supplement of paper PMC7366291.

Molecules are shown by their SMILES. Where a name gives a salt, the structure may show the parent alone. ± gives the standard deviation of the averaged measurements.

For this assay, the system named is Danio rerio Tg(wt1b:EGFP) embryo, pronephros. As to the kind of experiment: glomerular width (mean of left and right), fold change vs DMSO control; higher = wider glomerulus. To be noted: 25 µM; exposure: 24-48 hpf. The essentials:
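Using a Fiji macro, distances and angles were calculated from 16 reference points set by hand on maximum projections of pronephroi imaged dorsally (470 nm, 10 z-slices) in agarose-filled 96-well plates. The dechorionated Tg(wt1b:EGFP) zebrafish embryos had received 25 μM compound in 0.5% DMSO in HEPES-buffered E3 with 0.003% PTU from 24 to 48 hpf at 28.5°C. Values more than 2 SD from a feature's mean were excluded. Each feature appears as a fold change over the mean of DMSO-treated embryos from the same day.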
With `CCN(CC)C(=O)/C(C#N)=C/c1cc(O)c(O)c([N+](=O)[O-])c1` [Entacapone], the glomerular width amounted to 0.938 ± 0.17.

`COC(=O)[C@@H]1[C@H]2C[C@H]3c4[nH]c5ccccc5c4CCN3C[C@@H]2CC[C@@H]1O` [Yohimbine hydrochloride] yielded a glomerular width of 1.08 ± 0.069.

The compound `CC(=O)SCC(Cc1ccccc1)C(=O)NCC(=O)OCc1ccccc1` (stereo not drawn) [Racecadotril] gave a glomerular width of 0.819 ± 0.085.

`O=C(NC(Cc1cc(=O)[nH]c2ccccc12)C(=O)O)c1ccc(Cl)cc1` (stereo not drawn) [Rebamipide] yielded a glomerular width of 0.942 ± 0.061.

`CN1CCN(c2c(F)cc3c(=O)c(C(=O)O)cn(CCF)c3c2F)CC1` [Fleroxacin] yielded a glomerular width of 0.977 ± 0.049.

In turn, `C[C@H]1[C@H](NC(=O)/C(=N\OC(C)(C)C(=O)O)c2csc(N)n2)C(=O)N1S(=O)(=O)O` [Aztreonam] displayed a glomerular width of 1.143 ± 0.0015.

In turn, `CCCCN(CCCC)CCCOC(=O)c1ccc(N)cc1` [Butacaine] gave a glomerular width of 0.939 ± 0.05.

For the compound `COc1ccc(CN2CCN(C(c3ccc(F)cc3)c3ccc(F)cc3)CC2)c(OC)c1OC` [Lomerizine hydrochloride], the glomerular width is 0.9746 ± 0.0083.

Turning to `Cc1ccsc1/C=C/C1=NCCCN1C` [Morantel tartrate], the glomerular width was determined as 1.132 ± 0.011.

Compound `CN(C)C(=N)NC(=N)N` [Metformin hydrochloride] displayed a glomerular width of 0.93 ± 0.035.

As for `COc1ccc2[nH]c([S+]([O-])Cc3ncc(C)c(OC)c3C)nc2c1` (stereo not drawn) [Omeprazole], the glomerular width turned out to be 0.935 ± 0.073.

For the compound `CCN1CCN(C(=O)N[C@@H](C(=O)N[C@@H]2C(=O)N3[C@@H]2SC(C)(C)[C@@H]3C(=O)O)c2ccccc2)C(=O)C1=O` [Piperacillin sodium salt], the glomerular width turned out to be 0.991 ± 0.063.

Compound `CC[C@H](C)C(=O)O[C@H]1CCC=C2C=C[C@H](C)[C@H](CC[C@@H]3C[C@@H](O)CC(=O)O3)[C@H]21` [Mevastatin] gave a glomerular width of 0.798 ± 0.046.

`COc1ccc2c(c1)N(C[C@H](C)CN(C)C)c1ccccc1S2` [Methotrimeprazine maleat salt] registered a glomerular width of 0.993 ± 0.037.

`CC(C)(C)C(=O)OCOC(=O)[C@@H]1N2C(=O)[C@@H](NC(=O)[C@H](N)c3ccccc3)[C@H]2SC1(C)C` [Pivampicillin] had a glomerular width of 1 ± 0.011.

Consider `CN(CCOc1ccc(CC2SC(=O)NC2=O)cc1)c1ccccn1` (stereo not drawn) [Rosiglitazone Hydrochloride], for which the glomerular width is 0.964 ± 0.03.

In the case of `CCN1CCCC1CNC(=O)c1cc(S(N)(=O)=O)ccc1OC` (stereo not drawn) [Sulpiride], the glomerular width was found to be 1.02 ± 0.023.

The compound `CC(=O)Nc1ccc(O)cc1` [Acetaminophen] yielded a glomerular width of 0.987 ± 0.037.

The compound `CC(CN(C)C)CN1c2ccccc2CCc2ccccc21` (stereo not drawn) [Trimipramine maleate salt] came in with a glomerular width of 1.06 ± 0.087.

`Cc1cccn2c(=O)c(-c3nnn[nH]3)cnc12` [Pemirolast potassium] came in with a glomerular width of 0.89 ± 0.062.

The compound `Cc1c(NC(=O)c2cccnc2)c(=O)n(-c2ccccc2)n1C` [Nifenazone] showed a glomerular width of 1.03 ± 0.014.

The compound `CC(C)(C)C(=O)OCOC(=O)[C@@H]1N2C(=O)[C@@H](/N=C/N3CCCCCC3)[C@H]2SC1(C)C` [Pivmecillinam hydrochloride] had a glomerular width of 1.101 ± 0.0091.

For the compound `COc1ccc(C2CNC(=O)C2)cc1OC1CCCC1` (stereo not drawn) [Rolipram], the glomerular width is 0.955 ± 0.023.

Consider `COc1ccc(C(=O)NCc2ccc(OCCN(C)C)cc2)cc1OC` [Itopride], for which the glomerular width came to 0.962 ± 0.017.

Regarding `O=C(NCC1CCCCN1)c1cc(OCC(F)(F)F)ccc1OCC(F)(F)F` (stereo not drawn) [Flecainide acetate], the glomerular width came out at 1.03 ± 0.022.

With `Nc1ccc(/N=N/c2ccccc2)c(N)n1` [Phenazopyridine hydrochloride], the glomerular width came out at 0.979 ± 0.025.

Regarding `C1CCC(C(CC2CCCCN2)C2CCCCC2)CC1` (stereo not drawn) [Perhexiline maleate], the glomerular width was found to be 0.9631 ± 0.0089.

Compound `CN[C@@H]1[C@H](O[C@H]2[C@H](O[C@H]3[C@H](O)[C@@H](O)[C@H](N=C(N)N)[C@@H](O)[C@@H]3N=C(N)N)O[C@@H](C)[C@]2(O)C=O)O[C@@H](CO)[C@H](O)[C@H]1O` [Streptomycin sulfate] displayed a glomerular width of 1.08 ± 0.098.

For the compound `CC(C)(O/N=C(\C(=O)N[C@@H]1C(=O)N2C(C(=O)[O-])=C(C[n+]3ccccc3)CS[C@H]12)c1csc(N)n1)C(=O)O` [Ceftazidime pentahydrate], the glomerular width came out at 0.993 ± 0.046.

Consider `Nc1ccc(S(N)(=O)=O)cc1` [Sulfanilamide], for which the glomerular width was 1 ± 0.063.

In turn, `Cc1ncc(C[n+]2csc(CCO)c2C)c(N)n1` [Thiamine hydrochloride] came in with a glomerular width of 1.1 ± 0.036.

For `CN(C)[C@@H]1C(O)=C(C(N)=O)C(=O)[C@@]2(O)C(O)=C3C(=O)c4c(O)ccc(Cl)c4[C@@H](O)[C@H]3C[C@@H]12` [Demeclocycline hydrochloride], the glomerular width is 0.999 ± 0.045.

Compound `Cc1cnc(C(=O)NCCc2ccc(S(=O)(=O)NC(=O)NC3CCCCC3)cc2)cn1` [Glipizide] registered a glomerular width of 1.056 ± 0.0043.
